# Source: PubChem BioAssay (National Center for Advancing Translational Sciences (NCATS))
# G9a block: G9a (human) methyltransferase inhibition; Potency, µM (top dose mostly 102 µM), most hits filed as inhibitors; Q96KQ7; actives 8.8% (n = 350,000); G9a H3K9 monomethylation, AlphaScreen, 2 h; also: nearly all actives have a fitted effect of over 75% in size
#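 Using a bead-based AlphaScreen, monomethylated H3K9 product from 2 h room-temperature reactions (G9a 20 nM, peptide 500 nM, SAM 20 uM) was detected with 0.5 ug/mL rabbit anti-H3K9me1 antibody.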
# CtBP-E1A blk: inhibitors of CtBP/E1A interaction | actives 0.49% (n = 340,000) | activity change, % (test concentration not listed) | AlphaScreen GST-E1A/His-CtBP binding, 1536-well; stronger effect = lower value | AID 651724; in the data active = activity change below about -65%; inconclusive = mostly about -30% to -63%
#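 AlphaScreen with 125 nM GST-E1A and 125 nM His-CtBP (5X stocks) in Tris pH 8.0, 300 mM NaCl, BSA, Tween 20, TCEP. Compounds preincubated 2 h at 37 deg C, then glutathione donor/nickel acceptor beads added for 1 h at 37 deg C in dark.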
# HP1b chromo inh: HP1-beta chromodomain-methylated histone interaction inhibition; P83916; AlphaScreen HP1-beta / biotin-H3K9me3 peptide binding; Potency, µM (titrated, usually from 114 µM), most hits filed as inhibitors; actives 0.56% (n = 390,000); also: nearly all actives have a fitted effect of over 70% in size
#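 AlphaScreen: HP1-beta (50 nM) preformed 30 min with biotin-H3(1-18)K9me3 peptide (50 nM) in PBS pH 7.4, 0.01% Tween-20. Compound added for 30 min at RT, then streptavidin donor/nickel chelate acceptor beads (10 ug/mL) for 30 min.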
# BAZ2B inh: BAZ2B (human) inhibition; Q9UIF8; AlphaScreen BAZ2B-H3K14Ac peptide displacement; Potency, µM (highest dose often 114 µM), most hits filed as inhibitors; actives 4.4% (n = 360,000); also: nearly all actives have a fitted effect of over 60% in size
#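 Protein-peptide AlphaScreen: BAZ2B 50 nM, b-H3K14Ac 50 nM, 1x PBS pH 7.4 + 0.01% Tween-20. Preincubation 30 min RT; cpd 30 min RT (top 110 uM); beads 20 min RT, light-protected.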
# Six1-Eya2 inh: blocks human Six1 binding to Eya2. AlphaScreen GST-Six1/His-Eya2 binding, biochemical; stronger effect = lower value. activity change, % (test concentration not listed). actives 0.56% (n = 360,000). AID 651725; in the data active = activity change below about -65%; inconclusive = mostly about -30% to -63%
# Target sequence (O00167 whole entry, looked up): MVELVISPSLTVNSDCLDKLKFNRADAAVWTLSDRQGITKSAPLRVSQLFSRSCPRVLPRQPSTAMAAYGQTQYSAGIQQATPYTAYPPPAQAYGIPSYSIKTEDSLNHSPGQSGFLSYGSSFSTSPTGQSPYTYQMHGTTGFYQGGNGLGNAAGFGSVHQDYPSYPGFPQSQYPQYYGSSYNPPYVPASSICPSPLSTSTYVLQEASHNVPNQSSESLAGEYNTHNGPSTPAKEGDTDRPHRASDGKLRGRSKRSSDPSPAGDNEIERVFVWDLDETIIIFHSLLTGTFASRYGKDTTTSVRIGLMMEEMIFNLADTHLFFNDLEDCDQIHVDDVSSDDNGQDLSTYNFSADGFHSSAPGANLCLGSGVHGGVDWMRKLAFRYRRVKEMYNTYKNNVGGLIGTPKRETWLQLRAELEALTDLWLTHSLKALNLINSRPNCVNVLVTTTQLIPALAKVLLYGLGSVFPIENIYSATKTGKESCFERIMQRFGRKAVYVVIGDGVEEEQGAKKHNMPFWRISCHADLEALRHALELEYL
# Target sequence (Q15475 whole entry, looked up): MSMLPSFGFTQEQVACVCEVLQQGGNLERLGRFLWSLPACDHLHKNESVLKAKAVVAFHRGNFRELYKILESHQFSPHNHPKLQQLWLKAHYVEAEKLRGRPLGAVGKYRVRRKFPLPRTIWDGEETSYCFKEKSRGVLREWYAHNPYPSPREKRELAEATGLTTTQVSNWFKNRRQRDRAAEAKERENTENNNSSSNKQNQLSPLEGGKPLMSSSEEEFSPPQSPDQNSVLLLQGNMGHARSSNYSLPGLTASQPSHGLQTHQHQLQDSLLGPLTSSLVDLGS
#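 Six1/Eya2 binding was read as AlphaScreen signal after compounds were pinned into GST-Six1 plus His-tagged Eya2 (5X stock 250/500 nM) in pH 8.0 Tris/NaCl/TCEP buffer, beads added, then incubated 1 h, 37 C, dark.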
# JMJD2A Tudor inh: blocks the human JMJD2A Tudor domain; O75164; AlphaScreen JMJD2A-Tudor / H3K4me3 peptide binding; Potency, µM (titrated, usually from 114 µM), most hits filed as inhibitors; actives 4.4% (n = 390,000); AID 504339; also: nearly all actives have a fitted effect of over 50% in size
# Hits are given with their value; 0 = inactive; ? = inconclusive; - = no result given; ! = a repeat was not active; [ ] = another dose, or the depositor's remark. In the library only some 10% were active in any assay of this set; here they are far more common. Unless noted, calls follow the shape of the dose curve; as a rule, active = well fitted inhibition curve with a large enough effect; inconclusive = small, poorly fitted or top-dose-only effect; inactive = no such curve, though single readings can be large or run the other way.
SMILES,G9a block,CtBP-E1A blk,HP1b chromo inh,BAZ2B inh,Six1-Eya2 inh,JMJD2A Tudor inh
CC1CCN(S(=O)(=O)c2nnc(NC(=O)c3ccc(C(C)C)cc3)s2)CC1,14µM,-,0,?,-,?
O=C(O)CC1S/C(=N/N=C/C=C/c2ccccc2[N+](=O)[O-])NC1=O (centres undefined),0,0,0,0,0,?
COc1ccc(C(=O)NCC(c2ccc3c(c2)OCO3)N2CCN(c3ccccc3F)CC2)cc1 (centres undefined),0,-,0,0,-,0
O=[N+]([O-])c1c(NCCCO)cc(Sc2nc3ccccc3s2)c2nonc12,?,0,0,0,?,56µM
Cc1cnc(=O)[nH]c1SCc1ccc(C(F)(F)F)cc1,0,0,0,0,0,0
Cc1ccc(OCC(=O)NCC2(N3CCN(C)CC3)CCCCC2)cc1,0,-,0,0,-,0
COc1ccc(N2CCN(CC(O)COc3c(OC)cccc3OC)CC2)cc1 (centres undefined),35.5µM,0,0,79.4µM,0,56.2µM!
C/C=C/c1ccc(OCCOc2cc(C=O)ccc2OC)c(OC)c1,0,0,0,0,0,0
COCCCNCCOCCOc1ccc(C)cc1Br,?,0,0,?,0,50µM
O=C(O)c1ccccc1Sc1c([N+](=O)[O-])cc(C(F)(F)F)cc1[N+](=O)[O-],0,-,0,-,0,0[11.4 µM]
O=C(CCc1nc(-c2ccccn2)no1)NCc1ccc2c(c1)OCO2,0,0,0,0,0,0
O=C(O)c1ccc(N/N=C/C2=C(N3CCOCC3)C(=C\c3ccccc3)/CC2)cc1,-,0,?,50.1µM,0,?
CCOc1cccc(/C=N/N=C/c2cccc(OCC)c2O)c1O,0,0,0,0,0,0
CCOCCCNC(=O)c1cnc2sc(N3CCCCCC3)nn2c1=O,0,-,?,0,-,0
CC(C)C[C@H]1CNC(=O)C(=O)N1CC1CCN(CC2CCC(C)CC2)CC1 (some centres undefined),-,0,-,-,0,-
COC(=O)[C@@H]1[C@@H](C#N)C2(c3ccccc3-c3ccccc32)N(c2ccc(Cl)cc2)N1C#N,?,0,?,?,?,18µM
CCCCCOCC1CC(C/C(C)=N/Nc2nc(-c3ccccc3)cs2)C(=O)O1 (centres undefined),40µM,0,0,?,0,?
CC(C)(C)OC(=O)C(C1NC(C(=O)O)C(C)(C)S1)N1C(=O)c2ccccc2C1=O (centres undefined),-,0,0,-,0,?
COc1cc(/C=N/NC(=O)NC2CCCCC2)cc(OC)c1O,50µM,0,0,0,0,0
Cc1ccc(NC(=O)CCc2nnc3n(C)c(=O)c4sccc4n23)cc1C,0,-,0,0,-,0
CCOc1ccc(-c2csc(NNC3=NCCCCC3)n2)cc1,7.9µM,-,?,50µM,0,0[11.4 µM]
O=C(c1ccc(OCCN2CCCCC2)cc1)c1c(-c2ccc(O)cc2)sc2cc(O)ccc12,22µM!,0,?,45µM,0,40µM
COc1ccc(C2CC(=O)Nc3cc(OC)c(OC)cc32)cc1 (centres undefined),-,0,-,-,0,-
CC(=O)c1ccc(OCCCC(=O)NNC(=O)c2ccccn2)cc1,?,-70,0,0,?,0
CCCCOP(=O)(c1ccc(N(C)C)cc1)C(O)c1ccc(N(C)C)cc1 (centres undefined),2.2µM,0,0,?,0,5µM
SMILES,G9a block,CtBP-E1A blk,HP1b chromo inh,BAZ2B inh,Six1-Eya2 inh,JMJD2A Tudor inh
COc1ccc(CNC(=O)CN(C(=O)c2ccc(CN3CCOCC3)o2)C2CCCC2)cc1,3.55µM,0,0,0,0,0
O=C(CN1C(=O)c2ccccc2C1=O)c1ccc(F)cc1,0[2.33 µM],0,0,0,0,0
CCOc1cc(/C=C2/C(=N)N3C(=NC2=O)SN=C3S(=O)(=O)CC)ccc1OC(=O)c1ccco1,40µM,-,0,0,0,?
Oc1cccc(Nc2ncnc3ccccc23)c1,0[12.7 µM],0,0,0,0,0
CCN(CC(=O)NCc1ccc(F)cc1)C(=O)CCNS(=O)(=O)c1cccc(C)c1,0[12.7 µM],0,0,0,0,0
O=C1NC(=O)C2(CCCc3ccccc32)N1 (centres undefined),0,-,0,0,0,0
O=C(CCS(=O)(=O)c1ccc2c(c1)NC(=O)CS2)NCCc1ccc(Cl)cc1,0,0,0,0,0,16µM
C#CCOCCOCCOCCNc1nc(N2CCN(C(=O)[C@H](CCCCN)n3cc([C@@H](N)CO)nn3)CC2)nc(N2CCN(C(=O)[C@H](Cc3cc4ccccc4[nH]3)n3cc([C@@H](N)Cc4ccc(O)cc4)nn3)CC2)n1,0[12.7 µM],-,-,32µM,-,-
Cc1[nH]n(-c2ccccc2)c(=O)c1N=Nc1ccccc1C(=O)O,?,-,0,?,0,?
Cc1ccccc1NC(=O)CSc1nc2ccc(NC(=O)c3ccccc3)cc2s1,0,-,0,0,-,0
COc1ccc(/C=C2/SC(=S)N(CCCC(=O)Nc3ccccc3C(=O)O)C2=O)cc1,79µM,0,0,?,0,?
Cc1ccc(CNC(=O)C(=O)Nc2nccs2)cc1,18µM,-,0,?,0,0
CN(C)S(=O)(=O)c1cccc(COC(=O)c2cc([N+](=O)[O-])ccc2N2CCOCC2)c1,56.2µM,0,0,0,0,0
COc1cccc(NC(=S)N(Cc2ccc(Cl)cc2)Cc2ccc(C(=O)O)cc2)c1,50µM,0,0,0,0,0
Cc1nn(-c2ccccc2)cc1C(c1c(N)[nH]c(=S)[nH]c1=O)c1c(N)[nH]c(=S)[nH]c1=O,32µM,-,0,0,0,0[11.4 µM]
O=C1NC2(CCCCC2)C(=O)N1/N=C/c1ccc(O)cc1O,3.98µM,0,0,?,0,0[11.4 µM]
CC(=O)C1=C(c2ccc(Br)cc2)C(=O)c2ccccc2C1=O,35µM,0,25µM,25µM,0,22µM
c1ccc(CCc2nn3c(Cc4ccccc4)nnc3s2)cc1,?,0,?,0,0,0
O=C(Cc1ccc(F)cc1)Nc1cccc2cccnc12,0,0,0,0,0,0
O=C1c2cccc([N+](=O)[O-])c2C(=O)N1CCO,0,0,0,0,0,0
O=C(C1CCN(c2nnc(-n3cccc3)s2)CC1)N1CCN(Cc2ccc3c(c2)OCO3)CC1,?,0,0,?,0,0
CCN1C(=O)/C(=C\C=C\c2ccccc2[N+](=O)[O-])SC1=S,10µM,0,?,-,0,?
Cn1c(SCC(=O)Nc2ccc3nc(SCC(=O)N4CCCC4)sc3c2)nnc1-c1ccccc1,?,0,0,56µM,0,?
Cc1ccc(CSc2nnc(-c3ccncc3)n2C)cc1,0,0,0,?,0,89µM
O=C1COc2ccc(C(=O)COC(=O)c3ccc(Cl)cc3[N+](=O)[O-])cc2N1,45µM,0,0,0,0,0
Cc1cc(NC(=O)CSc2nc3c(c(=O)n2C)SCC3)no1,0,0,0,0,0,0
CC(C)CN1CCC(C(=O)NCC2CCCO2)CC1 (centres undefined),10µM,0,?,56µM,0,7.1µM
COc1ccccc1Nc1nc(N)nc(CSC(=S)N2CCN(c3ccccc3)CC2)n1,0,0,0,0,0,0
CC(=O)OCCOc1nc(NC(C)C)nc(NC(C)C)n1,?,0,0,0,0,79.4µM
Cc1ccc(-c2cnc(NCc3cc4c(cc3[N+](=O)[O-])OCO4)n2C)cc1C,0,0,?,0,0,32µM
